This note sets out measurements from PubChem BioAssay (NCATS).

For assay [1], the target named is Androgen receptor (Homo sapiens) (UniProt P10275). The experiment in a line: qHTS assay for small molecule antagonists of androgen receptor signaling (AID 588516; active = well fitted curve in the direction sought with a large enough effect in the signal ratio, with a control signal flat, not every such curve was filed as active; the % refers to the signal ratio; note: % is set by controls: 0 for no effect and ±100 for the full control effect). The procedure, abridged: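 AR-UAS-bla-GripTite HEK 293 cells (2000/well, 5 h at 37 C) received compound titrations, then R1881 at 10 nM final; after 16 h at 37 C, CCF4 dye 2 h RT, beta-lactamase fluorescence read; IC50 from Hill fits.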
Androgen receptor (Homo sapiens), sequence (P10275 whole entry, looked up): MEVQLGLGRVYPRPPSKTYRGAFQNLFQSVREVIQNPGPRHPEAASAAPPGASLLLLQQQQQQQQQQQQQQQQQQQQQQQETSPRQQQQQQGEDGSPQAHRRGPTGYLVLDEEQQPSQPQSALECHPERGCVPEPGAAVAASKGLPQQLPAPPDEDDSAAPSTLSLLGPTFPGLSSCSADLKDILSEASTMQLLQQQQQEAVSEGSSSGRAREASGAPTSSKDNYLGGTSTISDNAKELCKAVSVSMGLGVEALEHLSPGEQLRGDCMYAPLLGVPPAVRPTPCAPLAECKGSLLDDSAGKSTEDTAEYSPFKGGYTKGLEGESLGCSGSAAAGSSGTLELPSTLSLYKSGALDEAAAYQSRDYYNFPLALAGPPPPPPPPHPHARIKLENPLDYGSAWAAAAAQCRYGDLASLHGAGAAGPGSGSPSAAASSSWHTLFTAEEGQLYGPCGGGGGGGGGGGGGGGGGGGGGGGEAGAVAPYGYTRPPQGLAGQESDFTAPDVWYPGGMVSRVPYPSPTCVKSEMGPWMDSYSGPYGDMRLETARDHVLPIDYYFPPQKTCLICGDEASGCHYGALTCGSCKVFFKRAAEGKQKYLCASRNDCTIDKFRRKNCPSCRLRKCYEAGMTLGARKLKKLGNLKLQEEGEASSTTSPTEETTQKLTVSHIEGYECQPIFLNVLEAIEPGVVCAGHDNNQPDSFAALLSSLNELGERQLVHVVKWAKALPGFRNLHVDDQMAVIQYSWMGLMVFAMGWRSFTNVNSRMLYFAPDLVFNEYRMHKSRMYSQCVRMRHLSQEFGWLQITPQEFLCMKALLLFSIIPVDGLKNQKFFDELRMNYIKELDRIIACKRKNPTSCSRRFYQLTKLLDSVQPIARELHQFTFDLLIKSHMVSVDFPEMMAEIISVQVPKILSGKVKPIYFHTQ
For orientation: qHTS replaces the single test concentration by a dilution series.

Assay [2] concerns the target Glucocorticoid receptor (Homo sapiens) (UniProt P04150). The experiment in a line: qHTS assay for small molecule agonists of glucocorticoid receptor signaling (AID 588532; active = well fitted curve in the direction sought with a large enough effect in the signal ratio, with a control signal flat; the % refers to the signal ratio;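 note: 100% = dexamethasone at 0.1 µM and 0% = DMSO only wells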). As to conditions: HeLa MMTV-bla, beta-lactamase ratio, agonist, 18 h; stronger effect = higher value; percent of dexamethasone control, DMSO zero. In short, it runs like this: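 Titration series, up to 92 uM, applied to GRE-bla HeLa cells for 18 h at 37 C. Detection by CCF4 FRET substrate after 2 h at RT.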

For assay [3] the target is unchanged. The experiment in a line: qHTS assay for small molecule antagonists of glucocorticoid receptor signaling (AID 588533; active = well fitted inhibition curve with a large enough effect in the signal ratio, with a control signal flat, not every such curve was filed as active; the % refers to the signal ratio;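 note: cells stimulated with 2 nM dexamethasone as agonist; % is set by controls: 0 for no effect and ±100 for the full control effect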). In short, it runs like this:
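Antagonist-mode qHTS: compound titrations added to GRE-bla HeLa cells, then dexamethasone 2 nM final; 18 h, 37 C. CCF4 FRET fluorescence normalized to dexamethasone and DMSO; IC50 from Hill fit.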

Assay [4] deals with Peroxisome proliferator-activated receptor gamma (Homo sapiens) (UniProt P37231). The experiment in a line: qHTS assay for small molecule agonists of peroxisome proliferator-activated receptor gamma signaling (AID 588536; active = well fitted curve in the direction sought with a large enough effect in the signal ratio, with a control signal flat, not every such curve was filed as active; the % refers to the signal ratio;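 note: 0% = DMSO basal wells and 100% = rosiglitazone at 2 µM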). In short, it runs like this: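 Beta-lactamase reporter read-out: CCF4 fluorescence (ex 405, em 460/530 nm) after 2 h at RT. HEK293 GeneBLAzer cells were treated for 16 h at 37 C. Hill fits gave EC50 and efficacy versus 2 uM rosiglitazone (100%) and DMSO (0%).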
Peroxisome proliferator-activated receptor gamma (Homo sapiens), sequence (P37231 whole entry, looked up): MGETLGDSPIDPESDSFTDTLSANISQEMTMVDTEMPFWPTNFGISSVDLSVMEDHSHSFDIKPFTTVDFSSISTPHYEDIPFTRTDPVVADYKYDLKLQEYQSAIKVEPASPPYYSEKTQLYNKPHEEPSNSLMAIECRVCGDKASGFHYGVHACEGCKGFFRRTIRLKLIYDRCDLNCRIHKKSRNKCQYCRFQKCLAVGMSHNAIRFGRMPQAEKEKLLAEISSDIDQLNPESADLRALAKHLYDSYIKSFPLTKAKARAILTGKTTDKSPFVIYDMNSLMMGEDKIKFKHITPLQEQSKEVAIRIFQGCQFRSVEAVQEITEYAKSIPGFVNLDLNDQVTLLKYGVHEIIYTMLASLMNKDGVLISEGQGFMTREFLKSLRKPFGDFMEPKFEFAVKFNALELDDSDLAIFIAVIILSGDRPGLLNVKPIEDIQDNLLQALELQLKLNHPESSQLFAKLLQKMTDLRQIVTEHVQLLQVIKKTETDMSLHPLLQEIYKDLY

The target in assay [5] is Vitamin D3 receptor (Homo sapiens) (UniProt P11473). Put plainly: qHTS assay for small molecule antagonists of vitamin D receptor signaling (AID 588541).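 Note: receptor activated by calcitriol during compound treatment; series mostly up to about 77 µM; % is set by controls: 0 for no effect and ±100 for the full control effect.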 The procedure, abridged: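 VDR-UAS-bla HEK293T cells (2000/well, 2% charcoal-stripped FBS) were treated with titrated compounds plus 1-alpha,25-dihydroxyvitamin D3 (50 nM or 3 nM final) for 16 h at 37 C. CCF4 beta-lactamase fluorescence was read; Hill fits gave IC50.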

Assay [6] has the same target. The experiment in a line: qHTS assay for small molecule agonists of vitamin D receptor signaling (AID 588543).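 Note: 0% = DMSO basal and 100% = reference agonist control.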 In short, it runs like this:
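GeneBLAzer VDR-UAS-bla HEK293T cells in 2% charcoal-stripped FBS medium were dosed with compound titrations for 16 h at 37 °C; CCF4 β-lactamase readout (405 nm ex, 460/530 nm em). EC50 and efficacy from Hill fits, normalized to 50 nM calcitriol (100%) and DMSO (0%).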

Assay [7] is described as follows: qHTS assay for small molecule agonists of retinoid X receptor alpha signaling (AID 588544).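 For activation: 0% = DMSO basal wells and 100% = reference agonist.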 The conditions noted are these: HEK293T RXRa-UAS-bla, beta-lactamase reporter, 18 h; 530 nm emission.
Assay [8] has as its target Retinoic acid receptor RXR-alpha (Homo sapiens) (UniProt P19793). The description is as above.
The target of assay [9] is Thyroid hormone receptor beta (Homo sapiens) (UniProt P10828). Put plainly: qHTS assay for small molecule agonists of thyroid hormone receptor beta signaling (AID 588545). In short, it runs like this: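 In this cell-based screen, titrated compounds act on HEK 293 cells held in medium with 2% charcoal/dextran FBS, NEAA and pyruvate for 18 hrs at 37 C. Responses are expressed relative to T3 (10 nM) as 100% and basal DMSO as 0%.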
Thyroid hormone receptor beta (Homo sapiens), sequence (P10828 whole entry, looked up): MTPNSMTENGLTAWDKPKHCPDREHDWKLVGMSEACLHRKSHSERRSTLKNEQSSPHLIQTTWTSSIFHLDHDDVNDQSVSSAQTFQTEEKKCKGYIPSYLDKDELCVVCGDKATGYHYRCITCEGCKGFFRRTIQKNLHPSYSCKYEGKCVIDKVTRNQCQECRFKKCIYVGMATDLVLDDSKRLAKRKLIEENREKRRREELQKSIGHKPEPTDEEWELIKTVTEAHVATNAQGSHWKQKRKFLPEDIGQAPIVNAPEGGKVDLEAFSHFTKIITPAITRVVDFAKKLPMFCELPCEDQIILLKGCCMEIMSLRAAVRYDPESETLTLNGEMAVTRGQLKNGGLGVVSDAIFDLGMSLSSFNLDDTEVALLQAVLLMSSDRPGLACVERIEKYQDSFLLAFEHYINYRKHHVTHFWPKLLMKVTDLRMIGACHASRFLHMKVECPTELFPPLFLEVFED

The nature of assay [10]: qHTS assay for small molecule antagonists of retinoid X receptor alpha signaling (AID 588546; active = well fitted inhibition curve with a large enough effect in the signal ratio, with a control signal flat, not every such curve was filed as active; the % refers to the signal ratio;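 note: cells stimulated with 9-cis-retinoic acid as agonist; % is set by controls: 0 for no effect and ±100 for the full control effect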). The conditions noted are these: HEK293T RXRa-UAS-bla, beta-lactamase ratio, antagonist mode; measured here: W530 green channel, cytotoxicity proxy. In short, it runs like this:
(§1)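 Beta-lactamase reporter inhibition, read as CCF4 fluorescence ratio (ex 405, em 460/530 nm) after 2 h at RT. HEK293T UAS-bla cells, 2500/well, were stimulated with 9-cis-RA at 500 or 100 nM final alongside test compound for 18 h at 37 C.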

Assay [11] has as its target Retinoic acid receptor RXR-alpha (Homo sapiens) (UniProt P19793). Described as above. The conditions noted are these: HEK293T RXRa-UAS-bla, beta-lactamase ratio, antagonist mode. The procedure, abridged:
as §1

Assay [12] deals with Thyroid hormone receptor beta (Homo sapiens) (UniProt P10828). The experiment in a line: qHTS assay for small molecule antagonists of thyroid hormone receptor beta signaling (AID 588547; active = well fitted inhibition curve with a large enough effect in the signal ratio, with a control signal flat, not every such curve was filed as active; the % refers to the signal ratio). The conditions noted are these: TR-UAS-bla HEK293, beta-lactamase ratio, antagonist mode, 18 h. In short, it runs like this: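 TR-UAS-bla GripTite HEK293 cells in 2% charcoal/dextran FBS medium were preincubated 4 h at 37 C, given compound (0.59 nM to 92 uM) plus 0.4 nM T3 (final) for 18 h, then CCF4 for 2 h at RT; Hill fit gave IC50.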

The target of assay [13] is Voltage-gated inwardly rectifying potassium channel KCNH2 (Homo sapiens) (UniProt Q12809). Put plainly: qHTS Assay for Small Molecule Inhibitors of the Human hERG Channel Activity (AID 588834; active = well fitted inhibition curve with a large enough effect;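 note: top concentration of the series differs between compounds; % is set by controls: 0 for no effect and ±100 for the full control effect; lower thallium flux fluorescence means stronger hERG block; nearly all actives have a fitted effect of over 50% in size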). In short, it runs like this: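 In hERG-transduced U2OS cells, dye-loaded for 1 hr at room temperature in dark, test compounds incubated 10 min at 37 °C before thallium stimulation. AC50 values derived by Hill modelling of concentration-response.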
Voltage-gated inwardly rectifying potassium channel KCNH2 (Homo sapiens), sequence (Q12809 whole entry, looked up): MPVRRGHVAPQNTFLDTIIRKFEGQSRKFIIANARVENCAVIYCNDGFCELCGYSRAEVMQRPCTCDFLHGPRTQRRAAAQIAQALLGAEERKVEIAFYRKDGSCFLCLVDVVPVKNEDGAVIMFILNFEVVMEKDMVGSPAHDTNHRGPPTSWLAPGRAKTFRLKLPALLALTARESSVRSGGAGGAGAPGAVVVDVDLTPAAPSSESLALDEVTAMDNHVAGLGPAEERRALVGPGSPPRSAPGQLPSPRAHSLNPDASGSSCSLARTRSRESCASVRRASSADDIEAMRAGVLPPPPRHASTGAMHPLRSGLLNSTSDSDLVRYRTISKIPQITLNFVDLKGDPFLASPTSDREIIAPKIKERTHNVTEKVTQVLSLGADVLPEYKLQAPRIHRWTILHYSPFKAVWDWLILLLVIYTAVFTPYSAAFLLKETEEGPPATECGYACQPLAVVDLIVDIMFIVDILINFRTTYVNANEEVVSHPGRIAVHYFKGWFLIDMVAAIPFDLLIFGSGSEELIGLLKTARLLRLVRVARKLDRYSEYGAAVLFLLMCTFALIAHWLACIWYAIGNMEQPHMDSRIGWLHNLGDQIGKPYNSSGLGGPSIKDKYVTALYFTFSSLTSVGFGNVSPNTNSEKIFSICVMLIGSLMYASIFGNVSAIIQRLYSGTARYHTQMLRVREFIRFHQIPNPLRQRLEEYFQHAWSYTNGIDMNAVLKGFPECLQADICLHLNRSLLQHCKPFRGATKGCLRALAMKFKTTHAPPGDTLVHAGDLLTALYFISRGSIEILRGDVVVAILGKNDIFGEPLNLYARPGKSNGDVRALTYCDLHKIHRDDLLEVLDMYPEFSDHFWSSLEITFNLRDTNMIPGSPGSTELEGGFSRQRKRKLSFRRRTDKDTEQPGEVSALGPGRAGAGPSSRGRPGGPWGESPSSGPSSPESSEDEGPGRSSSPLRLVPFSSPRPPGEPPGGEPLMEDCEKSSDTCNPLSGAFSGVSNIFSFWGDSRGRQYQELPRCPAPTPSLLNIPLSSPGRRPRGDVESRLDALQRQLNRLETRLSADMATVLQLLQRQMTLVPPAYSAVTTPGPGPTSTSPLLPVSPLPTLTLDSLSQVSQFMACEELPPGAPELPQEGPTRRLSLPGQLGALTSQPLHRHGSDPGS

Assay [14] is described as follows: qHTS assay for small molecule activators of the p53 signaling pathway (AID 651743; active = well fitted activation curve with a large enough effect in the signal ratio, not every such curve was filed as active; the % refers to the signal ratio; note: series mostly up to about 92 µM; % of control where 0% means no effect). The conditions noted are these: HCT-116 p53RE-bla, beta-lactamase FRET ratio, 16 h; stronger effect = higher value. The procedure, abridged:
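Here HCT-116 cells with an integrated p53-responsive beta-lactamase gene were incubated with compounds (16 hours, 37 C) after a 5-hour plating period; beta-lactamase activity was detected as fluorescence intensity via B/G FRET substrate.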

Assay [15] in a line: qHTS assay for small molecule activators of the nuclear factor-kappa B (NF-kB) signaling pathway (AID 651749; active = well fitted activation curve with a large enough effect in the signal ratio; the % refers to the signal ratio; note: series mostly up to about 77 µM; % of control where 0% means no effect). The conditions noted are these: NF-kB-bla ME-180 cells, beta-lactamase FRET ratio, 16 h; stronger effect = higher value. The procedure, abridged: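 Beta-lactamase reporter expression, controlled by NF-kB response elements in ME-180 cells, was quantified fluorometrically via FRET disruption; cells at 2,000/well had been incubated with 23 nL test compound for 16 hr.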

Assay [16] is described as follows: qHTS assay for small molecule antagonists of peroxisome proliferator-activated receptor delta signaling (AID 588535; active = well fitted inhibition curve with a large enough effect in the signal ratio, with a control signal flat, not every such curve was filed as active; the % refers to the signal ratio;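 for max response: cells co-treated with a PPAR-delta agonist as stimulator during compound exposure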). The conditions noted are these: HEK293T PPARd-UAS-bla, beta-lactamase FRET ratio, 18 h; 460 nm channel. In short, it runs like this:
(§2)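 Compounds tested in titration on PPAR-delta-UAS-bla HEK293T cells grown in charcoal/dextran-stripped serum (2%); beta-lactamase activity read via CCF4 emission at 460 and 530 nm.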

Assay [17] deals with Peroxisome proliferator-activated receptor delta (Homo sapiens) (UniProt Q03181). Described as above. In short, it runs like this:
as §2

Assay [18] in a line: qHTS assay for small molecule agonists of the antioxidant response element (ARE) signaling pathway (AID 651741; active = well fitted activation curve with a large enough effect in the signal ratio; the % refers to the signal ratio; note: % of control where 0% means no effect). The procedure, abridged:
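Beta-lactamase reporter expression driven by the antioxidant response element in HepG2 cells was detected by fluorescence with LiveBLAzer B/G FRET substrate (2 h, room temperature) following 16 h compound treatment at 37 C.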

For assay [19], the target named is Bile acid receptor (Homo sapiens) (UniProt Q96RI1). Put plainly: qHTS assay for small molecule antagonists of farnesoid X receptor signaling (AID 588526). Note: % is set by controls: 0 for no effect and ±100 for the full control effect. In short, it runs like this: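 Concentration-response titrations were fitted to the Hill equation for half-maximal inhibition and maximal response, with data normalised to 50 uM chenodeoxycholic acid and DMSO control wells. Cells: FXR-UAS-bla HEK293T, dialyzed FBS.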

Assay [20] deals with Peroxisome proliferator-activated receptor gamma (Homo sapiens) (UniProt P37231). The experiment in a line: qHTS assay for small molecule antagonists of peroxisome proliferator-activated receptor gamma signaling (AID 588537; active = well fitted inhibition curve with a large enough effect in the signal ratio, with a control signal flat, not every such curve was filed as active; the % refers to the signal ratio;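 note: reporter cells co-stimulated with 50 nM rosiglitazone agonist during compound treatment; % of control where 0% means no effect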). In short, it runs like this:
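HEK293 cells, PPAR-gamma-UAS-bla, 3000/well. Pre-incubation 6-6.5 h, 37 C. Compound titration with rosiglitazone 50 nM final, 16 h. CCF4 dye, 2 h RT, dual-emission fluorescence.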

Inconclusive results are not listed. Calls of active or inactive are those of the source. Unless noted, calls come from the whole dose curve.

Peroxisome proliferator-activated receptor delta (Homo sapiens), sequence (Q03181 whole entry, looked up): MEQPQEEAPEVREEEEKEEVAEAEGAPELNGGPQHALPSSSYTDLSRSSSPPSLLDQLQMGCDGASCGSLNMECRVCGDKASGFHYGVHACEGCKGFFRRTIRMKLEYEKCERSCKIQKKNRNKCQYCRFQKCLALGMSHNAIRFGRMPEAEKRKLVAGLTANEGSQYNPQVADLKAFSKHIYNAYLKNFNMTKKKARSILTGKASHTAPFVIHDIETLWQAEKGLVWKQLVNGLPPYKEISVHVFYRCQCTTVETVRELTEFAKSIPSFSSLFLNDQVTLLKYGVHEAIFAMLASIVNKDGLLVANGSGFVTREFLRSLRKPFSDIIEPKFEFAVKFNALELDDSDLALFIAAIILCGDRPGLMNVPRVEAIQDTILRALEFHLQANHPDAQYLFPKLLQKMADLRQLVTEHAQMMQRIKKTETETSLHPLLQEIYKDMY
Retinoic acid receptor RXR-alpha (Homo sapiens), sequence (P19793 whole entry, looked up): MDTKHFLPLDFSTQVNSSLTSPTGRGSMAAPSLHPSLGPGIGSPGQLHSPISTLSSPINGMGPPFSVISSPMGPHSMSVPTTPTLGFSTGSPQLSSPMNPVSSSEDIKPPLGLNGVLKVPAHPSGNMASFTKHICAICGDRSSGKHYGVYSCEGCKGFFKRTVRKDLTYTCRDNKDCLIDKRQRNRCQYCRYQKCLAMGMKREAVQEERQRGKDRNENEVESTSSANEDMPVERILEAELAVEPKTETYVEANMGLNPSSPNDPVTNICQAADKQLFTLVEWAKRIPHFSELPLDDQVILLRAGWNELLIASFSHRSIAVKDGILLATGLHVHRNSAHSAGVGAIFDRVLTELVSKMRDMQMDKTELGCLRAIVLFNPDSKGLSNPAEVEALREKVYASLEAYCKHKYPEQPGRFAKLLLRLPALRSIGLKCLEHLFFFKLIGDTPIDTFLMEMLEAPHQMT
Glucocorticoid receptor (Homo sapiens), sequence (P04150 whole entry, looked up): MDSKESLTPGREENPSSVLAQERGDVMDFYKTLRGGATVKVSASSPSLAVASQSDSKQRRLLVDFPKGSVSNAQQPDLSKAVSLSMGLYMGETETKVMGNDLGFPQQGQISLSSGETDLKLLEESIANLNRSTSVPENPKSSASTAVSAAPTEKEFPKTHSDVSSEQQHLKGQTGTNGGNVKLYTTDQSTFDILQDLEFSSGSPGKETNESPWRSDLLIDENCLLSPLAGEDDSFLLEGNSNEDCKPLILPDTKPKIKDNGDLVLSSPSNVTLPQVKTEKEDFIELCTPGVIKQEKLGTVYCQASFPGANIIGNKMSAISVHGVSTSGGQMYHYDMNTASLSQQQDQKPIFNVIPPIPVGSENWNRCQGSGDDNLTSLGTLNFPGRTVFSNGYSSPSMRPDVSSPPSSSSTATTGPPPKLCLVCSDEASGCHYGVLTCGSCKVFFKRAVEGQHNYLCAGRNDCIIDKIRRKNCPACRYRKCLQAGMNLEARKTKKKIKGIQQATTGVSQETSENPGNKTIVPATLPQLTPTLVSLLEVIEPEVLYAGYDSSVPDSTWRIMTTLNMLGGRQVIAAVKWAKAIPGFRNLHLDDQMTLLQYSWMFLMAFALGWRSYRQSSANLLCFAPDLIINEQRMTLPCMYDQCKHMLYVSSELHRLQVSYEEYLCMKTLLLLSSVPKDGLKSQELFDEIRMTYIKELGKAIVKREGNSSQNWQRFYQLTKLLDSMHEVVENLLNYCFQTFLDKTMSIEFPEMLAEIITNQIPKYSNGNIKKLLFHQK

`CCCCCCCCC/C=C/CC1CC(=O)OC1=O` (stereo not drawn): the result in [1], in assay [3], in assay [4], in [5], in [6] and in assay [8] was inactive. Also, the call in assay [9] was inactive. Also, the figures for the activation in assay [2], in [14] and in [15] were 0.907% (inactive), 3.69% (inactive) and -0.282% (inactive), respectively. In addition, the max response in assay [7] is -0.831%; in assay [10], 1.93%; in assay [11], 19.9% (inactive). For the same compound, the activity change % (negative = inhibition) in [12] was 2.72% (inactive). Moreover, the Potency result in assay [13] was “inactive”.

On to `Cc1ccc(N(C)C)cc1`, for which the outcome in assay [1], in [3], in assay [4], in assay [5], in [6] and in [8] was inactive. For the same compound, the figures for the activation in assay [2], in assay [14] and in [15] were -4.85% (inactive), -2.63% (inactive) and -0.0617% (inactive), respectively. In addition, the max response was 17.3% in [16], 5.65% in [7], -1.89% in assay [10] and 25.4% (inactive) in [11]. The Potency entry in [17], in [13] and in assay [18] was “inactive” each time. In addition, in [12], the activity change % (negative = inhibition) was 13.9% (inactive).

As to `CC(O)CC(C)O` (stereo not drawn), the result in assay [19], in assay [3], in [4], in [20], in [5] and in [6] was inactive. Moreover, in [8], the compound was classed as inactive. Also, the activation in assay [2] was 0.893% (inactive); in assay [15], -0.133% (inactive). Moreover, the max response in [16] is 7.44%; in [7], -6.63%; in assay [10], 14.5%; in [11], 3.51% (inactive). Also, the Potency entry in assay [17], in assay [13] and in assay [18] was “inactive” each time. The activity change % (negative = inhibition) in assay [12] was -2.07% (inactive).

As to `Nc1ccc(Cl)cc1[N+](=O)[O-]`, the call in assay [1], in [3], in assay [4], in [5], in assay [6] and in assay [8] was inactive. Further, the compound was classed as inactive in assay [9]. Besides, the max response was 66.3% in assay [16], -5.09% in [7], -5.59% in assay [10] and -5.85% (inactive) in assay [11]. For the same compound, the Potency entry in assay [17] and in assay [13] was “inactive” in each case. Also, the activity change % (negative = inhibition) in [12] is 1.54% (inactive). Besides, the activation is -3.6% (inactive) in assay [14] and -1.3% (inactive) in [15].

As to `CC/C=C1/OC(=O)c2ccccc21`, the compound was called inactive in [1], in [3], in [4], in assay [5], in assay [6] and in assay [8]. The result in assay [9] was inactive. The activation is -3.66% (inactive) in [2], -1.64% (inactive) in [14] and -0.0092% (inactive) in [15]. Besides, the max response in [16] is 6.22%; in assay [7], 0.089%; in assay [10], -8.24%; in assay [11], 8.95% (inactive). In addition, the Potency entry in assay [17], in assay [13] and in assay [18] was “inactive” in each case. Also, in [12], the activity change % (negative = inhibition) is 10.4% (inactive).

With `C=C(C)C(=O)OCCCCCC`, the outcome in assay [19], in assay [3], in [4], in assay [20], in [5] and in [6] was inactive. Besides, the outcome in assay [8] and in [9] was inactive. Besides, the activation in [2] was 8.12% (inactive); in assay [14], -0.374% (inactive); in [15], 0.571% (inactive). The max response in assay [16] was 4.68%; in assay [7] it was -12.9%. The Potency result in assay [17] and in assay [13] was “inactive” throughout. The activity change % (negative = inhibition) in [12] was 6.42% (inactive).

`O=C(Cl)c1ccccc1[N+](=O)[O-]`: the compound was called inactive in [1], in assay [3] and in assay [4]. Besides, the activation was -0.396% (inactive) in assay [2], 0.51% (inactive) in assay [14] and -0.445% (inactive) in assay [15]. Also, in assay [7], the max response was -17.2%. Further, the activity change % (negative = inhibition) in assay [12] was -10.2% (inactive). For the same compound, the Potency entry in assay [13] is “inactive”.
